Data reported in PubChem BioAssay (Tox21).
Results filed as inconclusive are left out. Entries that show only a call come without a potency. Activity calls are given as the source filed them. The call rests on the fitted dose curve; in most records, active means well fitted cell-killing curve with a large enough effect in the repeat runs; inconclusive means weak or mixed curves, or effect the other way; inactive means no such curve, though single readings can be large or run the other way.

Assay: qHTS assay to identify small molecule antagonists of the peroxisome proliferator-activated receptor gamma (PPARg) signaling pathway - cell viability counter screen (AID 743194); further: nearly all actives have a fitted effect of over 55% in size
Conditions: PPARg-bla HEK293H viability, CellTiter-Glo luminescence, 17 h, co-treated with 50 nM rosiglitazone; series mostly up to 62.6 µM
Description: U.S. Tox21 Program National Center for Advancing Translational Sciences [NCATS] NIH Chemical Genomics Center [NCGC] U.S. Environmental Protection Agency [EPA] National Institutes of Environmental Health Sciences [NIEHS] National Toxicology Program [NTP] U.S. Food and Drug Administration [FDA] Tox21 Assay Overview: The peroxisome proliferator-activated receptors (PPARs) are lipid-activated transcription factors of the nuclear receptor superfamily with three distinct subtypes namely PPAR alpha, PPAR delta (also called PPAR beta) and PPAR gamma (PPARg). All these subtypes heterodimerize with Retinoid X receptor (RXR) and these heterodimers regulate transcription of various genes. PPAR-gamma receptor (glitazone receptor) is involved in the regulation of glucose and lipid metabolism. To identify the compounds that activate PPAR-gamma signaling, GeneBLAzer PPAR gamma UAS-bla HEK293H cell line (Invitrogen, Carlsbad, CA, USA) containing a beta-lactamase reporter gene under the control of an Upstream Activator Sequence (UAS) was used to screen the Tox21 compound library. The cytotoxicity of the Tox21 compound library against the PPARg-bla cell line was tested in parallel by measuring the cell viability using CellTiter-Glo assay in the same wells.
Tox21 Assay Protocol Summary: PPARg-bla cells were dispensed at 3000 cells/5uL/well in 1536-well black wall/clear bottom plates using a Multidrop Combi (Thermo Fisher Scientific, Waltham, MA) dispenser. After the assay plates were incubated at 37 C and 5% CO2 for 5 h, 23 nL of compounds dissolved in DMSO, positive controls or DMSO only was transferred to the assay plate by a Pintool station (Kalypsys, San Diego, CA), followed by addition of 1ul Rosiglitazone (50 nM, final concentration in the wells). The assay plates were incubated at 37 C for 17 h, and then 1 uL of LiveBLAzerTM B/G FRET substrate was added using a Bioraptr Flying Reagent Dispenser (FRD) workstation (Beckman Coulter, Indianapolis, IN, USA). The assay plates were incubated at room temperature for 1 h and fluorescence intensity was measured by an Envision plate reader (PerkinElmer, Shelton, CT). For cell viability readout that measures cytotoxicity, 4 ul/well of CellTiter-Glo reagent was added into the assay plates using a Flying Reagent Dispenser. After 30 min incubation at room temperature, the luminescence intensity in the plates was measured using a ViewLux plate reader (PerkinElmer).

Compound	Potency
CCCCNC(=S)NCCCC	inactive
CC(C)(C)C1CCCCC1=O (stereo not given)	inactive
CC(C)NCC(O)COc1ccc(CCOCC2CC2)cc1 (stereo not given)	inactive
Oc1ccccc1C=NCc1ccccc1	inactive
OCCN(CCO)CCN(CCO)CCO	inactive
CC(C)C[C@H](NC(=O)OCC1c2ccccc2-c2ccccc21)C(=O)O	inactive
CC(C)S	inactive
O=Cc1ccc(O)c(O)c1O	inactive
Cc1c(N)cccc1N	inactive
CO[Si](C)(C)OC	inactive
O=C(O)[C@@H]1CSCN1	inactive
COc1ccccc1N1CCN(CCCNc2cc(=O)n(C)c(=O)n2C)CC1	inactive
COc1cc(N)c(Cl)cc1C(=O)NC1CCN(Cc2ccccc2)CC1	inactive
O=C1C=CC(=O)O1	inactive
C[C@@H](N)C(=O)O	inactive
CC(C)(C)c1ccc(OC(=O)c2ccccc2O)cc1	inactive
CC(C)=CCC[C@](C)(O)[C@@H]1CC=C(C)CC1	inactive
Cc1cc2nc(N)sc2cc1C	inactive
CC(=O)Nc1ccc(C)c(Cl)c1	inactive
CN1CCN(c2c(F)cc3c(=O)c(C(=O)O)cn(CCF)c3c2F)CC1	inactive

Compound	Potency
O=c1[nH]c(=O)n([C@H]2C[C@H](O)[C@@H](CO)O2)cc1C(F)(F)F	inactive
O=C(O)[C@@H](O)[C@H](O)[C@H](O)[C@@H](O)C(=O)O	inactive
CCCN(CCC)C(=O)C(CCC(=O)O)NC(=O)c1ccccc1 (stereo not given)	inactive
CCOc1ccccc1N	inactive
NCCCN1CCN(CCCN)CC1	inactive
CCCCCCCCc1ccc(S(=O)(=O)O)cc1	inactive
Cc1ccc(C(C)C)cc1O	inactive
CN1[C@@H]2CC[C@H]1CC(OC(=O)c1c[nH]c3ccccc13)C2 (stereo not given in full)	inactive
CCOC(=O)NCCC[Si](OCC)(OCC)OCC	inactive
CCCCNCCCC	inactive
Cc1cc(NS(=O)(=O)c2ccc(N)cc2)nc(C)n1	inactive
CN(CC1(C)CCCO1)S(=O)(=O)c1ccc(Cl)c(S(N)(=O)=O)c1 (stereo not given)	inactive
CCN1CC(CCN2CCOCC2)C(c2ccccc2)(c2ccccc2)C1=O (stereo not given)	inactive
NS(=O)(=O)c1cc(-c2nn[nH]n2)c(NCc2cccs2)cc1Cl	inactive
CCCCCCCCCCCCOCCOS(=O)(=O)O	inactive
COC(=O)c1ccc2cc(C(=O)OC)ccc2c1	inactive
C1CSCCS1	inactive
FC(F)(F)c1ccccc1	inactive
COC(=O)c1ccc(OC)cc1	inactive
CCc1cc2cc(OC)c(OC)cc2c(Cc2ccccc2)n1	inactive
